This is an account of results in paper PMC8384837, “Expanding the binding specificity for RNA recognition by a PUF domain”.

Holding throughout (assay): yeast three-hybrid, YBZ-1, SC-Leu-His + 0.5 mM 3-AT, 4 days
What all share (conditions): tags: N-Gal4 AD-HA kept; label: inside an RPR1-promoter hybrid RNA with tandem MS2 sites; ssRNA

In one assay the target is PUM1 PUF domain R7-LFD (Homo sapiens, UniProt Q14671 828-1176, S1079L;N1080F;E1083D). The gist of the method:
(§1)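 Matching RNA elements and Pumilio-1 PUF domain libraries, randomized at the three base-contacting residues of every repeat, were co-expressed from a centromeric plasmid in strain YBZ-1 (LexA–MS2 coat fusion, HIS3 reporter). The repeat regions were PCR-amplified and Illumina-sequenced from cells grown four days on SC-Leu (input) or SC-Leu-His + 0.5 mM 3-AT (selection). The interaction score is the log change in variant frequency from input to selection. It is computed in log2, with a pseudocount of 1 for absent variants.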

The target of a further assay is PUM1 PUF domain R5-WGF (Homo sapiens, UniProt Q14671 828-1176, C1007W;R1008G;Q1011F). Put shortly: as §1
In a further assay the target is T1, PUM1 PUF domain R6-WWA (Homo sapiens, UniProt Q14671 828-1176, N1043W;Y1044W;Q1047A).
T1 sequence: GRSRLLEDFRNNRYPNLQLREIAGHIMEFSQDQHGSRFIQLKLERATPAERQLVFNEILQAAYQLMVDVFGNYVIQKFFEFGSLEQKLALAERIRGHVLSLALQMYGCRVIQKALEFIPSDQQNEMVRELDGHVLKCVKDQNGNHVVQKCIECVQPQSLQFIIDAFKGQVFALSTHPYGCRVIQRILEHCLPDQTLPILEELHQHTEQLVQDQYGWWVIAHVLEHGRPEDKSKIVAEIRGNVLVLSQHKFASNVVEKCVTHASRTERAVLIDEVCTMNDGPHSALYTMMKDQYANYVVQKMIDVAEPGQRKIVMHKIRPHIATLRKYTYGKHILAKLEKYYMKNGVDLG
The gist of the method:
as §1

A further assay deals with PUM1 PUF domain R5-DWM (Homo sapiens, UniProt Q14671 828-1176, C1007D;R1008W;Q1011M). The gist of the method: as §1
The target in the next assay is PUM1 PUF domain R8-RWH (Homo sapiens, UniProt Q14671 828-1176, N1122R;Y1123W;Q1126H). Put shortly:
as §1

Another assay has as its target PUM1 PUF domain R3-VYY (Homo sapiens, UniProt Q14671 828-1176, C935V;R936Y;Q939Y). Put shortly:
as §1

The next assay addresses PUM1 PUF domain R3-QPG (Homo sapiens, UniProt Q14671 828-1176, C935Q;R936P;Q939G). The gist of the method:
as §1

For a further assay, the target named is PUM1 PUF domain R4-DHN (Homo sapiens, UniProt Q14671 828-1176, N971D;Q975N). Put shortly: as §1
A further assay concerns the target PUM1 PUF domain R4-WGD (Homo sapiens, UniProt Q14671 828-1176, N971W;H972G;Q975D). Put shortly: as §1
The target of another assay is PUM1 PUF domain R5-QCR (Homo sapiens, UniProt Q14671 828-1176, C1007Q;R1008C;Q1011R). Put shortly:
as §1

As for “GGCUAGAACUAGUGGAUCCCCCGGCGCCCGGCGGCUCGAGCCCGGGUAAGUUUAAAUAGUCUGCAUGCCGCCGGGCGCCAUGCCUGCAGGUCGACUCUAGAAAACAUG”, the binding signal with PUM1 PUF domain R7-LFD is 2.92 log2 enrichment (interaction score). On to “GGCUAGAACUAGUGGAUCCCCCGGCGCCCGGCGGCUCGAGCCCGGGUAAGUGUGAAUAGUCUGCAUGCCGCCGGGCGCCAUGCCUGCAGGUCGACUCUAGAAAACAUG”, for which, in the assay with PUM1 PUF domain R5-WGF, the binding signal was 4.79 log2 enrichment (interaction score). With “GGCUAGAACUAGUGGAUCCCCCGGCGCCCGGCGGCUCGAGCCCGGGUAAGUGUAAAUAGUCUGCAUGCCGCCGGGCGCCAUGCCUGCAGGUCGACUCUAGAAAACAUG”, the binding signal in the assay with PUM1 PUF domain R6-WWA was 4.79 log2 enrichment (interaction score); in the assay with PUM1 PUF domain R5-DWM, 2.57 log2 enrichment (interaction score); with PUM1 PUF domain R8-RWH, 4.7 log2 enrichment (interaction score). As to “GGCUAGAACUAGUGGAUCCCCCGGCGCCCGGCGGCUCGAGCCCGGGUAAGUGAAAAUAGUCUGCAUGCCGCCGGGCGCCAUGCCUGCAGGUCGACUCUAGAAAACAUG”, in the assay with PUM1 PUF domain R6-WWA, the binding signal is 2.47 log2 enrichment (interaction score). Regarding “GGCUAGAACUAGUGGAUCCCCCGGCGCCCGGCGGCUCGAGCCCGGGUAAGUGUAAUUAGUCUGCAUGCCGCCGGGCGCCAUGCCUGCAGGUCGACUCUAGAAAACAUG”, the binding signal in the assay with PUM1 PUF domain R3-VYY is 5.47 log2 enrichment (interaction score); with PUM1 PUF domain R3-QPG, 3.7 log2 enrichment (interaction score). As to “GGCUAGAACUAGUGGAUCCCCCGGCGCCCGGCGGCUCGAGCCCGGGUAAGUGUACAUAGUCUGCAUGCCGCCGGGCGCCAUGCCUGCAGGUCGACUCUAGAAAACAUG”, the binding signal with PUM1 PUF domain R4-DHN was 2.6 log2 enrichment (interaction score). Consider “GGCUAGAACUAGUGGAUCCCCCGGCGCCCGGCGGCUCGAGCCCGGGUAAGUGUAUAUAGUCUGCAUGCCGCCGGGCGCCAUGCCUGCAGGUCGACUCUAGAAAACAUG”, for which the binding signal in the assay with PUM1 PUF domain R4-DHN was 4.74 log2 enrichment (interaction score); in the assay with PUM1 PUF domain R4-WGD, 4.21 log2 enrichment (interaction score). Take “GGCUAGAACUAGUGGAUCCCCCGGCGCCCGGCGGCUCGAGCCCGGGUAAGUGUUAAUAGUCUGCAUGCCGCCGGGCGCCAUGCCUGCAGGUCGACUCUAGAAAACAUG”: the binding signal with PUM1 PUF domain R5-QCR was 3.91 log2 enrichment (interaction score).

“GGCUAGAACUAGUGGAUCCCCCGGCGCCCGGCGGCUCGAGCCCGGGUAAGUGUCAAUAGUCUGCAUGCCGCCGGGCGCCAUGCCUGCAGGUCGACUCUAGAAAACAUG”: the binding signal with PUM1 PUF domain R5-QCR is 4.97 log2 enrichment (interaction score).

“GGCUAGAACUAGUGGAUCCCCCGGCGCCCGGCGGCUCGAGCCCGGGUAAGCGUAAAUAGUCUGCAUGCCGCCGGGCGCCAUGCCUGCAGGUCGACUCUAGAAAACAUG”: the binding signal with PUM1 PUF domain R8-RWH is 5.97 log2 enrichment (interaction score).
